Experimental data reported in PubChem BioAssay (EPA / NIEHS).
Inconclusive results are not listed. Activity calls are given as the source filed them. Rule for the calls, unless noted: active = hit-call score of the fitted dose curve at least 0.9, where 1 is the maximum; inactive = score below 0.9.

Columns and labels:
[1] = ACEA_ER_80hr: ACEA Biosciences xCELLigence Real-Time Cell Analysis on Estrogen Receptor Agonism for Proliferation (AID 2282667; active = hit-call score of the fitted dose curve at least 0.9, where 1 is the maximum); conditions: T47D proliferation, impedance (xCELLigence), 80 h
Method in brief: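 Real-time electrical impedance tracked growth of the human breast line T47D, with the 80 h post-dosing value used. Dosing spanned eight 1:4 steps down from a 100 uM final top concentration, run in duplicate.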

[2] = APR_HepG2_CellCycleArrest_24hr: Apredica 24-hour HepG2 Assay for Cell Cycle Arrest (AID 2282905); conditions: imaging, actives raise or lower the signal;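 note: cell cycle arrest scored as ratio of 2N to 4N nuclear DNA content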
Method in brief: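 Compounds (0.39 to 200 uM, final DMSO 0.5% v/v) are applied to HepG2 cells for 24 hours; cells are then fixed, permeabilized and nuclei labeled with Hoechst 33342. Automated imaging measures DNA content, and activity is fitted in both directions against DMSO.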

[3] = APR_HepG2_NuclearSize_24hr: Apredica 24-hour HepG2 Assay for Nuclear Size (AID 2282907); conditions: high-content imaging, actives raise or lower the signal
Method in brief: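 Nuclear size is measured by fluorescence high-content imaging of Hoechst-labelled HepG2 nuclei after 24 hr of treatment (0.39–200 uM, 0.5% DMSO). Cells are fixed in 3.7% formaldehyde before staining, and DMSO serves as the baseline for bidirectional curve fitting.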

[4] = APR_HepG2_CellLoss_24hr: Apredica 24-hour HepG2 Assay for Cell Loss (AID 2282908); conditions: high-content imaging;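 for AC50: fit in both directions so a hit may be cell loss or gain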
Method in brief: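 Nuclear count serves as the viability measure: treated cells are fixed, permeabilized and labelled with Hoechst 33342, and six images per well are analysed to identify valid nuclei. Doses span 0.39–200 uM, and activity in either direction is scored against DMSO.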

[5] = APR_HepG2_MicrotubuleCSK_24hr: Apredica 24-hour HepG2 Assay for Microtubule CSK Stabilty (AID 2282909); conditions: HepG2 microtubule cytoskeleton imaging, actives raise or lower the signal
Method in brief: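 Compounds were applied to HepG2 cells for 24 hours across 0.39–200 uM in duplicate, with final DMSO at 0.5% v/v. Fixed, permeabilized cells were labeled for alpha-tubulin and nuclei, and tubulin fluorescence was quantified by imaging, fitted bidirectionally against DMSO.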

[6] = APR_HepG2_MitoticArrest_24hr: Apredica 24-hour HepG2 Assay for Mitotic Arrest (AID 2282910); conditions: high-content imaging, actives raise or lower the signal
Method in brief: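 High-content imaging of fixed HepG2 cells labeled with Hoechst 33342 and anti-phospho-histone H3, after 24 h treatment. Ten concentrations 0.39 to 200 uM in duplicate, final DMSO 0.5%; changes fitted both directions relative to DMSO.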

[7] = APR_HepG2_MitoMembPot_24hr: Apredica 24-hour HepG2 Assay for Mitochondrial Membrane Potential (AID 2282911); conditions: imaging, actives raise or lower the signal
Method in brief: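 Cells are dosed for 24 hr across 0.39 to 200 uM with solvent held at 0.5% DMSO. They are then stained with 250 nM MitoTracker Red CMXRos for 30 min, fixed in 3.7% formaldehyde and imaged.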

[8] = APR_HepG2_MitoMass_24hr: Apredica 24-hour HepG2 Assay for Mitochondrial Mass (AID 2282912); conditions: high-content imaging, actives raise or lower the signal
Method in brief: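 After 24 hr of treatment at 0.39 to 200 uM, HepG2 cells take up 250 nM MitoTracker Red CMXRos for 30 min and are then fixed with 3.7% formaldehyde. Per-well images are quantified, and any change in either direction is scored against solvent.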

[9] = APR_HepG2_p53Act_24hr: Apredica 24-hour HepG2 Assay for p53 Activation (AID 2282913); conditions: high-content imaging, actives raise or lower the signal;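 note: p53 protein immunofluorescence averaged per cell in HepG2 with Hoechst nuclei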
Method in brief: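 Human HepG2 liver cells; 24 hr cpd treatment, 0.39–200 uM, 0.5% DMSO final. Fixed in 3.7% formaldehyde, permeabilized with 0.5% Triton X-100, stained with anti-p53/Cy5 plus Hoechst 33342. Six images per well at 20x; gain or loss vs DMSO.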

[10] = APR_HepG2_CellCycleArrest_72hr: Apredica 72-hour HepG2 Assay for Cell Cycle Arrest (AID 2282914); conditions: high-content imaging, actives raise or lower the signal
Method in brief: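 Read-out is Hoechst-stained nuclear DNA content measured by automated fluorescence imaging (20x, six images per well), fitted in both directions relative to DMSO. Human HepG2 liver cells received 0.39–200 uM compound for 72 hr at 0.5% v/v DMSO.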

[11] = APR_HepG2_CellLoss_72hr: Apredica 72-hour HepG2 Assay for Cell Loss (AID 2282915); conditions: high-content imaging
Method in brief: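 Cell number comes from Hoechst 33342-labelled nuclei, imaged at 20x after 3.7% formaldehyde fixation. Dosing was 0.39–200 uM, ten concentrations in duplicate, 0.5% DMSO final, for 72 h. Bidirectional fit relative to DMSO baseline.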

[12] = APR_HepG2_P-H2AX_72hr: Apredica 72-hour HepG2 Assay for H2AX Phosphorylation (AID 2282916); conditions: imaging, actives raise or lower the signal;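 note: phospho-histone H2A.x immunostain intensity per cell marking DNA damage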
Method in brief: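 Human hepatoma HepG2 cells are dosed across ten concentrations (0.39 to 200 uM, 0.5% v/v DMSO) and incubated 72 hr. Phospho-histone H2A.x is then detected by antibody staining alongside c-Jun and Hoechst, and quantified by automated fluorescence imaging.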

[13] = APR_HepG2_MitoMembPot_72hr: Apredica 72-hour HepG2 Assay for Mitochondrial Membrane Potential (AID 2282917); conditions: imaging, actives raise or lower the signal
Method in brief: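 Membrane potential read by MitoTracker Red CMXRos (250 nM, 30 min, pre-fixation) fluorescence imaging of HepG2 after 72 hr exposure. Ten concentrations, 0.39–200 uM, duplicate wells, 0.5% DMSO; fitted in both directions against DMSO baseline.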

[14] = APR_HepG2_MitoticArrest_72hr: Apredica 72-hour HepG2 Assay for Mitotic Arrest (AID 2282918); conditions: high-content imaging, actives raise or lower the signal
Method in brief: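 Read-out is phospho-histone H3 immunofluorescence with Hoechst nuclear segmentation, imaged at 20x. Human HepG2 liver cells received ten concentrations (0.39–200 uM, final DMSO 0.5% v/v) for 72 hr before fixation. Gain or loss of signal was fitted relative to DMSO.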

[15] = APR_HepG2_MicrotubuleCSK_72hr: Apredica 72-hour HepG2 Assay for Microtubule CSK Stabilty (AID 2282919); conditions: HepG2 microtubule cytoskeleton, high-content imaging, actives raise or lower the signal
Method in brief: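 High-content imaging of alpha-tubulin staining in fixed HepG2 cells after 72 hr treatment with ten concentrations from 0.39 to 200 uM (0.5% DMSO). Fitting was bidirectional against DMSO; taxol served as positive control.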

[16] = APR_HepG2_P-H2AX_24hr: Apredica 24-hour HepG2 Assay for H2AX Phosphorylation (AID 2282920); conditions: high-content imaging, actives raise or lower the signal
Method in brief: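 HepG2, 24 hr, cpd 0.39–200 uM (10 conc, duplicate), DMSO 0.5% v/v final. Fix 3.7% formaldehyde, Triton X-100 permeabilize, anti-phospho-H2A.x 1:200 + Hoechst 2 ug/mL. Imaged, bidirectional fit vs DMSO.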

[17] = APR_HepG2_StressKinase_72hr: Apredica 72-hour HepG2 Assay for Stress Kinase (AID 2282921); conditions: HepG2 stress kinase (phospho-c-Jun) imaging, actives raise or lower the signal
Method in brief: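 After a 72 h compound treatment spanning 0.39 to 200 uM, formaldehyde-fixed cells are labelled for phosphorylated c-Jun and nuclei, imaged by automated fluorescence microscopy, and activity is fitted in both directions relative to DMSO controls.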

[18] = APR_HepG2_StressKinase_24hr: Apredica 24-hour HepG2 Assay for Stress Kinase (AID 2282922); conditions: HepG2 stress kinase (phospho-c-Jun) imaging, actives raise or lower the signal
Method in brief: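 High-content imaging of phospho-c-Jun immunofluorescence in fixed, permeabilized HepG2 cells after 24 h dosing. Ten concentrations, 0.39 to 200 uM, run in duplicate at 0.5% v/v DMSO; gain or loss of signal versus DMSO.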

[19] = APR_HepG2_p53Act_72hr: Apredica 72-hour HepG2 Assay for p53 Activation (AID 2282923); conditions: high-content imaging, actives raise or lower the signal;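 note: average cellular p53 protein immunofluorescence intensity in HepG2 cells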
Method in brief: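 Imaging-based endpoint: after 72 hr compound exposure (up to 200 uM, 0.5% DMSO), fixed and permeabilized monolayers were labelled with anti-p53 antibody and imaged; signal change in either direction was fitted relative to DMSO controls.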

[20] = APR_HepG2_MitoMass_72hr: Apredica 72-hour HepG2 Assay for Mitochondrial Mass (AID 2282924); conditions: high-content imaging, actives raise or lower the signal;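 note: MitoTracker Red CMXRos stain intensity per cell imaged as mitochondrial mass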
Method in brief: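 Readout is imaged MitoTracker Red (250 nM, 30 min, pre-fixation) signal, fitted bidirectionally against DMSO baseline. Human HepG2 liver cells received compound 0.39–200 uM in duplicate for 72 hr, final DMSO 0.5%.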

Measured: AC50

CCCCCCCCCCCCCCCCOS(=O)(=O)O
inactive: all assays above

OCc1c[nH]c2ccccc12
inactive: [1]

CCCCCCCCCCCCCCO
active: [2] 162 µM | [4] 98.1 µM | [5] 107 µM | [6] 99.3 µM | [8] 106 µM | [9] 95.8 µM | [10] 100 µM | [11] 106 µM | [12] 98.6 µM | [14] 90.9 µM | [15] 114 µM | [16] 101 µM | [19] 104 µM
inactive: [1] | [3] | [7] | [13] | [17] | [18] | [20]

NCC(F)(F)C(F)(F)C(F)(F)C(F)(F)F
inactive: [1]

CCOC(N)=O
inactive: all assays above

FC(F)(F)C(F)(F)C(F)(F)C(F)(F)C(F)(F)C(F)(F)I
inactive: [1]

COc1cc2c(c(OC)c1OC)-c1ccc(OC)c(=O)cc1[C@@H](NC(C)=O)CC2
active: [2] 0.0391 µM | [4] 0.0447 µM | [6] 0.0382 µM | [10] 0.0732 µM | [11] 0.0536 µM | [12] 0.0815 µM | [14] 0.0391 µM | [15] 0.0628 µM | [16] 0.0797 µM | [17] 0.0456 µM | [18] 0.0391 µM
inactive: [1] | [3] | [5] | [7] | [8] | [13] | [20]

CCc1cccc(CC)c1N
not listed: [17]
inactive: all other assays above

O=S1(=O)CCCO1
inactive: all assays above

CC(C)C(=O)Nc1ccc([N+](=O)[O-])c(C(F)(F)F)c1
inactive: [3] | [5] | [7] | [13] | [17] | [18]
active: [1] 80.5 µM | [2] 71 µM | [4] 44.4 µM | [6] 62.8 µM | [8] 92.2 µM | [10] 34.9 µM | [11] 58.8 µM | [12] 70.8 µM | [14] 61 µM | [15] 67.8 µM | [16] 91 µM | [20] 74.9 µM

CCN(CC)C(=S)SSC(=S)N(CC)CC
inactive: [1] | [2] | [3] | [7]
active: [4] 50.6 µM | [5] 78.9 µM | [6] 25.2 µM | [8] 26.1 µM | [9] 4.83 µM | [10] 3.04 µM | [11] 22.9 µM | [12] 27.1 µM | [13] 37.4 µM | [14] 23.5 µM | [15] 60.7 µM | [16] 7.04 µM | [17] 31 µM | [18] 87.4 µM | [19] 12 µM | [20] 14.4 µM

c1ccc2ncccc2c1
not listed: [17]
inactive: all other assays above

CCc1ccc(O)c(C(C)(C)C)c1
inactive: [1] | [3] | [9] | [10] | [13] | [15] | [16] | [18] | [20]
active: [2] 98.1 µM | [4] 83.8 µM | [5] 80.7 µM | [6] 101 µM | [7] 86.2 µM | [8] 105 µM | [11] 80.7 µM | [12] 79.6 µM | [14] 81.3 µM | [19] 71.6 µM

NC(=O)NN=Cc1ccc([N+](=O)[O-])o1
inactive: [3] | [5] | [6] | [7] | [8] | [9] | [13] | [18] | [20]
active: [1] 10.5 µM | [2] 81.4 µM | [4] 57.6 µM | [10] 56.7 µM | [11] 67.8 µM | [12] 77.3 µM | [14] 68.7 µM | [15] 85.4 µM | [16] 72 µM | [19] 67.3 µM
